Experimental data as given in PubChem BioAssay (NCI).
About 79,000 compounds went through this panel and 15% of them were active in at least one assay; those are over-represented in the sample as a whole. Activity calls are given as the source filed them. Cut-off read from the data, not from the text of the source: active = growth inhibition above about 70%; inactive = the rest.

Columns and labels:
[1] = NCI Yeast Anticancer Drug Screen. Data for the rad50 strain (AID 155);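 note: 0% = growth of vehicle-only cultures of the same strain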; settings: S. cerevisiae rad50 strain growth inhibition, hits give high values
Method in brief: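 Readout: growth inhibition relative to vehicle-treated cultures. Compound exposure was carried out in a genetically defined yeast strain deficient in DNA damage repair.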

[2] = NCI Yeast Anticancer Drug Screen. Data for the mec2-1 strain (AID 157); settings: S. cerevisiae mec2-1 strain, hits give high values
Method in brief: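 Compounds were applied to mec2-1 yeast cells. Their growth was then compared with that of vehicle-treated cultures to give growth inhibition.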

[3] = NCI Yeast Anticancer Drug Screen. Data for the sgs1 mgt1 strain (AID 161);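 note: 0% = growth of cultures given vehicle only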; settings: S. cerevisiae sgs1 mgt1 strain, hits give high values
Method in brief: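 Compounds are added to genetically altered yeast, and growth is compared with cultures given vehicle alone to give percent inhibition.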

[4] = NCI Yeast Anticancer Drug Screen. Data for the cln2 rad14 strain (AID 165);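 note: 0% = growth equal to vehicle treated cultures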; settings: S. cerevisiae cln2 rad14 strain, hits give high values
Method in brief: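 Strain: cln2 rad14 yeast, altered in cell cycle control and DNA damage repair. Read-out: growth inhibition vs vehicle.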

[5] = NCI Yeast Anticancer Drug Screen. Data for the bub3 strain (AID 167); settings: S. cerevisiae bub3 mutant strain, hits give high values
Method in brief: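 Readout: yeast growth inhibition, expressed relative to vehicle-only wells. The test organism is a mutant strain from a panel with lesions in DNA repair or checkpoint genes.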

[6] = NCI Yeast Anticancer Drug Screen. Data for the mlh1 rad18 strain (AID 175); settings: S. cerevisiae mlh1 rad18 strain growth inhibition, hits give high values
Method in brief: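 A repair-deficient yeast strain is exposed to test compound, and growth is scored relative to vehicle-treated controls.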

[7] = at 5.0 µM (retest, dose inferred, filed as 0.5)
[8] = at 50.0 µM (retest, dose inferred, filed as 5.0)

Measured: growth inhibition

C#CC(C)(C)OC(C)=O
active: [6]; at 50.0 µM 76.6%
inactive: [1]; [7] -2% | [1]; [8] 26% | [1]; at 50.0 µM 69.9% | [2]; [7] 0% | [2]; [8] 0% | [2]; at 50.0 µM 19.2% | [3]; [7] -1% | [3]; [8] 5% | [3]; at 50.0 µM 69.5% | [4]; [7] 2% | [4]; [8] 0% | [4]; at 50.0 µM 5.75% | [5]; [7] 1% | [5]; [8] 4% | [5]; at 50.0 µM 35.6% | [6]; [7] -1% | [6]; [8] 4%

Clc1ccc(Cc2nc3ccccc3s2)c(Cl)c1
inactive: [1]; [7] 39% | [2]; [7] 36% | [3]; [7] 43% | [4]; [7] 34% | [5]; [7] 43% | [6]; [7] 57%
active: [1]; [8] 98% | [1]; at 50.0 µM 90.8% | [2]; [8] 99% | [2]; at 50.0 µM 93.3% | [3]; [8] 99% | [3]; at 50.0 µM 94.1% | [4]; [8] 89% | [4]; at 50.0 µM 91.5% | [5]; [8] 98% | [5]; at 50.0 µM 92.5% | [6]; [8] 99% | [6]; at 50.0 µM 92.5%

COC(=O)c1cc(=O)n(-c2ccccc2C(F)(F)F)c(SC)n1
inactive: [1]; [7] 24% | [2]; [7] 14% | [3]; [7] 43% | [4]; [7] 14% | [5]; [7] 7% | [6]; [7] 39%
active: [1]; [8] 91% | [1]; at 50.0 µM 99.2% | [2]; [8] 92% | [2]; at 50.0 µM 99.5% | [3]; [8] 94% | [3]; at 50.0 µM 99.5% | [4]; [8] 87% | [4]; at 50.0 µM 96.8% | [5]; [8] 89% | [5]; at 50.0 µM 99.5% | [6]; [8] 95% | [6]; at 50.0 µM 99.5%

O=c1c2ccccc2sc2c([N+](=O)[O-])ccc(NCCNCCO)c12
inactive: [1]; [7] 57% | [2]; [7] 35% | [3]; [7] 18% | [4]; [7] 25% | [5]; [7] 21% | [6]; [7] 35%
active: [1]; [8] 98% | [1]; at 50.0 µM 87.2% | [2]; [8] 99% | [2]; at 50.0 µM 92.1% | [3]; [8] 98% | [3]; at 50.0 µM 86.7% | [4]; [8] 98% | [4]; at 50.0 µM 87.2% | [5]; [8] 99% | [5]; at 50.0 µM 88.5% | [6]; [8] 98% | [6]; at 50.0 µM 83.3%

CC1/C(=N\O)CC(c2ccccc2)N(C)C1c1ccccc1 (configuration not stated)
active: [1]; [7] 96% | [1]; [8] 96% | [1]; at 50.0 µM 98.2% | [2]; [7] 96% | [2]; [8] 98% | [2]; at 50.0 µM 98.2% | [3]; [7] 96% | [3]; [8] 97% | [3]; at 50.0 µM 97.7% | [4]; [8] 78% | [4]; at 50.0 µM 83.5% | [5]; [7] 94% | [5]; [8] 96% | [5]; at 50.0 µM 98% | [6]; [7] 95% | [6]; [8] 97% | [6]; at 50.0 µM 97.7%
inactive: [4]; [7] 58%

O=C1c2ccc3ccccc3c2CCC1[n+]1ccc2ccccc2c1 (configuration not stated)
active: [2]; [8] 76% | [2]; at 50.0 µM 77.3% | [3]; [8] 79% | [3]; at 50.0 µM 70.7% | [4]; at 50.0 µM 83.6% | [5]; at 50.0 µM 71% | [6]; [8] 85%
inactive: [1]; [7] 1% | [1]; [8] 57% | [1]; at 50.0 µM 53.4% | [2]; [7] 11% | [3]; [7] 7% | [4]; [7] -5% | [4]; [8] 29% | [5]; [7] -4% | [5]; [8] 63% | [6]; [7] 15% | [6]; at 50.0 µM 69.5%

Oc1ccc2ccccc2c1.[Cu+2]
active: [1]; at 50.0 µM 98% | [2]; at 50.0 µM 97.2% | [3]; at 50.0 µM 98.4% | [4]; at 50.0 µM 83.2% | [5]; at 50.0 µM 94% | [6]; at 50.0 µM 98%
inactive: [1]; [7] 1% | [1]; [8] 20% | [2]; [7] -1% | [2]; [8] 12% | [3]; [7] -2% | [3]; [8] 6% | [4]; [7] -4% | [4]; [8] 13% | [5]; [7] 2% | [5]; [8] 8% | [6]; [7] 0% | [6]; [8] 33%

CC(=O)Oc1ccc(-c2ccc(Br)cc2)cc1
active: [1]; [8] 92% | [1]; at 50.0 µM 89.2% | [2]; [8] 91% | [2]; at 50.0 µM 97.9% | [3]; [8] 89% | [3]; at 50.0 µM 96.4% | [4]; [8] 93% | [4]; at 50.0 µM 97.8% | [5]; [8] 94% | [5]; at 50.0 µM 97.6% | [6]; [8] 94% | [6]; at 50.0 µM 98%
inactive: [1]; [7] -1% | [2]; [7] -3% | [3]; [7] -2% | [4]; [7] -11% | [5]; [7] 20% | [6]; [7] -7%

Cc1cc(-c2ccc(N=Nc3cc(S(=O)(=O)O)c4ccccc4c3N)c(C)c2)ccc1N=Nc1cc(S(=O)(=O)O)c2ccccc2c1N
active: [1]; [8] 82% | [5]; [8] 73% | [5]; at 50.0 µM 73.7% | [6]; [8] 86% | [6]; at 50.0 µM 71%
inactive: [1]; [7] 19% | [1]; at 50.0 µM 64.6% | [2]; [7] 16% | [2]; [8] 60% | [2]; at 50.0 µM 52.1% | [3]; [7] 29% | [3]; [8] 69% | [3]; at 50.0 µM 66.8% | [4]; [7] 31% | [4]; [8] 48% | [4]; at 50.0 µM 30.6% | [5]; [7] 26% | [6]; [7] 32%
